# Sampled rows, rich in hits. Any-hit rate of the full collection: about 1.6%.
# KCNQ2 enhance: potentiators of rat KCNQ2 potassium channel; B-score at 10 µM; actives 0.54% (n = 310,000); CHO-K1 KCNQ2, FluxOR thallium flux fluorescence; stronger effect = higher value; AID 2239;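 active means fluorescence ratio B-score at least 3 SD of library B-scores, with initial fluorescence B-score within 3 of them, cut at about 5.3 in these data; same plate scores as AID 2156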;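 further: B-score of peak minus minimum over baseline fluorescence ratio after K+ and Tl+ stimulus; positive B-score means potentiation of KCNQ2 with more thallium influx and brighter signal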
# KCNQ2 block: inhibitors of rat KCNQ2 potassium channel; O88943; actives 1.1% (n = 310,000); CHO-K1 KCNQ2, FluxOR thallium flux, 20 min; stronger effect = lower value; B-score at 10 µM;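 active means fluorescence ratio B-score at most minus 3 library SDs, with starting brightness B-score within 2 library SDs, cut at about -5.5 in these data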
# Kir21 conf inh: confirmation of mouse Kir2.1 potassium channel inhibitors; shares compounds with KCNQ2 enhance; Kir2.1-expressing cells, FluxOR thallium flux fluorescence; stronger effect = lower value; Tl flux remaining, % of negative control (stronger effect = lower value), % at 10 µM; actives 41% (n = 2,300);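 active means Primary-screen hit whose thallium flux fell at least 3 control SD below untreated wells in both duplicates, with normal baseline fluorescence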;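 further: 0% = blank wells without stimulus and 100% = stimulated no-compound controls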
# HEK293 Tl flux: alters thallium flux in parental HEK293 cells, Kir2.1 counter-screen | shares compounds with KCNQ2 enhance | FluxOR thallium flux fluorescence; 0% = unstimulated blank wells | FluxOR signal as % of negative control (100 = no effect), % at 10 µM | actives 19% (n = 2,300) | AID 2105;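 active means dye signal at least 3 control SD above or below untreated wells in both duplicates, raw fluorescence within 3, either direction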;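 further: percent is based on the flux ratio of peak minus minimum fluorescence over baseline F0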
# CHO-K1 ctr: counter-screen for KCNQ2 potentiators: effect in parental CHO-K1 cells; activity increase over 3SD of controls, % at 10 µM; shares compounds with KCNQ2 enhance; actives 43% (n = 1,200); FluxOR thallium flux fluorescence; zero = vehicle mean+3SD, 100% = vehicle-minus-blank window;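 active means signal rise of at least 3 SD above the untreated control mean, in both duplicate wells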;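 further: counter screen of KCNQ2 potentiator hits so any rise reflects channel-independent effects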
# KCNQ1 pot spec: selectivity of KCNQ2 potentiators: effect on human KCNQ1 | CHO KCNQ1 stable, FluxOR thallium flux fluorescence; beyond 3SD, as % of vehicle-control signal | activation over 3SD threshold, % at 10 µM | actives 28% (n = 1,200) | shares compounds with KCNQ2 enhance;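 active means fluorescence ratio rise of at least 3 SD of vehicle wells above their mean, in both replicate wells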;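 further: 0% = vehicle mean plus 3 SD and 100% = vehicle minus unstimulated blank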
# Target sequence (P51787 whole entry, looked up): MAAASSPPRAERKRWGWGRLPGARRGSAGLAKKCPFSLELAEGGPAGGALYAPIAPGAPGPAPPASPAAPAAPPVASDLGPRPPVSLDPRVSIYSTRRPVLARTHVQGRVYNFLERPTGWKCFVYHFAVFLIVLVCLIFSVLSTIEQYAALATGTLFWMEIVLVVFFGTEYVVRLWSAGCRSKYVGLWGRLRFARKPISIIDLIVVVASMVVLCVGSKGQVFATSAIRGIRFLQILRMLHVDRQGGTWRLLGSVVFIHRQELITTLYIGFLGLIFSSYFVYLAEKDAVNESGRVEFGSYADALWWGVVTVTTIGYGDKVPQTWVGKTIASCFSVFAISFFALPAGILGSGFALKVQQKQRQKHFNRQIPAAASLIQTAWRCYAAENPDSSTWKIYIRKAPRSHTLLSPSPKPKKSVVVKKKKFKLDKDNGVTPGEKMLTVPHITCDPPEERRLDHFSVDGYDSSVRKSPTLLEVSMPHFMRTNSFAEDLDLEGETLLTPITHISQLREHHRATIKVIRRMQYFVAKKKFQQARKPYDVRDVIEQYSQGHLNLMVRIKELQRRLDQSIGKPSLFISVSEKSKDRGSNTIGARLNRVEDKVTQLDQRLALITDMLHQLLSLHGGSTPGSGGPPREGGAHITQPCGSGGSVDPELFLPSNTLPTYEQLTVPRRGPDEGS
# KCNQ2 pot conf: rat KCNQ2 channel potentiator confirmation | actives 68% (n = 1,200) | shares compounds with KCNQ2 enhance | CHO-KCNQ2 cells, FluxOR thallium flux fluorescence | potentiation, less the hit threshold, % at 10 µM;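 active means fluorescence ratio rising 3 SD or more over the vehicle control mean in both replicates, plus primary screen hit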;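 further: peak minus minimum thallium fluorescence divided by baseline after K/Tl stimulus; 0% = vehicle mean plus 3 SD and 100% = vehicle minus unstimulated blank difference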
# Kir2-1 sel: selectivity of KCNQ2 potentiators: effect on mouse Kir2.1 | shares compounds with KCNQ2 enhance | HEK293 Kir2.1, FluxOR thallium flux fluorescence | activity over 3SD threshold, % at 10 µM | actives 2% (n = 1,200) | AID 2345;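 active means fluorescence ratio rise of at least 3 SD above the vehicle-control mean, seen in both replicates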;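 further: 0% = vehicle mean plus 3 SD and 100% = vehicle minus no-stimulus blank window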
# KCNQ2 W236L MoA: rat KCNQ2 W236L mutant potentiation by KCNQ2 potentiators. shares compounds with KCNQ2 enhance. CHO KCNQ2-W236L, automated patch clamp current. current increase over 3SD of negative controls (%), stronger effect = higher value, % at 25 µM. actives 10% (n = 940);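 active means current increase at least 3 SD of the untreated controls above them in both duplicate recordings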
# Numbers without * were called inactive; i = inactive; nt = no result shown.
SMILES,KCNQ2 enhance,KCNQ2 block,Kir21 conf inh,HEK293 Tl flux,others
N#CCCC(CCC#N)(CCC#N)c1cc[n+](CCc2ccccn2)cc1,nt,i,nt,nt,
CCOC(=O)C(=O)N(Nc1ccc(C)cc1)c1ccc(C)cc1,nt,i,nt,nt,
Cc1ccc(CNC(=O)c2ccc(Cn3nc(C)c(Cl)c3C)o2)cc1,nt,i,48%*,i,
Cc1nnsc1S(=O)c1ccc(F)cc1 (stereo unspecified),0.41,i,nt,nt,
CCCCN(C)C(=O)Cn1ncc2c3ccccc3n(CCC)c2c1=O,6*,i,i,i,CHO-K1 ctr=113*;KCNQ1 pot spec=-17;KCNQ2 pot conf=-1;Kir2-1 sel=-36;KCNQ2 W236L MoA=i
CCOc1ccc(OCCOC(=O)CNC(=O)c2ccc(Cl)cc2Cl)cc1,nt,i,nt,nt,
CCN(CC(=O)NCc1ccc(F)cc1)C(=O)c1ccc(COc2ccccc2)cc1,nt,i,nt,nt,
CN(C)S(=O)(=O)c1ccc(S(=O)(=O)N2CCCC(C(=O)NC3CCCC3)C2)cc1 (stereo unspecified),0.07,i,nt,nt,
CCc1nc2sc3c(c2c(=O)n1NC(=O)CCl)CCCC3,5.7*,i,i,i,CHO-K1 ctr=-1;KCNQ1 pot spec=-8;KCNQ2 pot conf=-3;Kir2-1 sel=-31;KCNQ2 W236L MoA=i
CN(CC(=O)Nc1ccccc1Br)C(=O)c1cc2c(s1)CCCCC2,nt,i,nt,nt,
Cc1onc(-c2c(F)cccc2Cl)c1C(=O)c1ccc(F)cc1,nt,i,nt,nt,
CCc1cc2c(=O)n(CCC(C)C)c(=S)[nH]c2s1,17*,i,i,371%*,CHO-K1 ctr=14*;KCNQ1 pot spec=-5;KCNQ2 pot conf=57*;Kir2-1 sel=-5;KCNQ2 W236L MoA=i
O=c1c2ccccc2nc(SCc2ccccc2Cl)n1Cc1ccccc1,nt,i,nt,nt,
Cc1occc1C(=O)N/N=C/c1cccc2ccccc12,0.91,i,nt,nt,
CN(CC(=O)Nc1ccc(N2CCOCC2)cc1)CC(=O)Nc1ccccc1C#N,nt,i,nt,nt,
O=C(O)c1ccccc1NC(c1ccccc1)c1ccc(Cl)cc1 (stereo unspecified),5.9*,i,i,i,CHO-K1 ctr=-11;KCNQ1 pot spec=16*;KCNQ2 pot conf=-7;Kir2-1 sel=-42
CCOC(=O)c1c(C)[nH]c(C(=O)N2CCc3cc(OC)c(OC)cc3C2)c1C,0.6,i,nt,nt,
Cc1nnc(SCCC(=O)Nc2ccccc2Cl)o1,nt,i,nt,nt,
CCc1ccc(NC(=O)CSc2nnc(CNC(=O)c3ccc(OC)cc3)o2)cc1,0.16,i,nt,nt,
C[Si](C)(C)n1ccnc1,0.67,i,nt,nt,
NC(=O)C1=C[C@H](c2ccc(Br)cc2)C[C@H](OCc2ccc(CO)cc2)O1,0.05,i,45%*,i,
COc1ccc(C[C@H]2CN3C(=NC[C@@H]3C(C)C)N2CCNC(=O)CCC2CCCCC2)cc1,nt,i,64%*,i,
CCOC(=O)C1(Cc2cccc(OC)c2)CCCN(C(=O)CNC(C)=O)C1 (stereo unspecified),nt,i,nt,nt,
COc1ccc(CNc2nc(NC(C)=O)nn2-c2ccccc2)cc1,nt,i,nt,nt,
CCOc1ccccc1C(=O)OCC(=O)Nc1nnc(-c2ccccc2)o1,5.5*,i,i,145%*,CHO-K1 ctr=23*;KCNQ1 pot spec=-6;KCNQ2 pot conf=14*;Kir2-1 sel=-17;KCNQ2 W236L MoA=i
SMILES,KCNQ2 enhance,KCNQ2 block,Kir21 conf inh,HEK293 Tl flux,others
CCCC1(C(=O)OCC)NC(c2ccco2)C2C(=O)N(C)C(=O)C21 (stereo unspecified),nt,i,nt,nt,
CCc1cccc(C)c1NC(=S)N(CCN(C)C)C(C)c1cccnc1 (stereo unspecified),nt,i,nt,nt,
COc1ccc(OCC(=O)Nc2ccc(N3CCN(C(=O)c4ccccc4)CC3)c(Cl)c2)cc1,1.1,i,nt,nt,
O=C(Cc1ccc(F)cc1)Nc1cccc(-c2cn3c(n2)SCC3)c1,10*,i,i,i,CHO-K1 ctr=-13;KCNQ1 pot spec=-19;KCNQ2 pot conf=-29;Kir2-1 sel=-43
Cc1ccc(Cn2c(CCC(=O)O)nc3ncccc3c2=O)cc1,nt,i,nt,nt,
COc1cc(CNC(C)c2ccccc2)cc(Cl)c1OCC(=O)Nc1ccccc1 (stereo unspecified),nt,i,60%*,i,
Cc1ccc(-c2nn(-c3ccccc3)cc2CO)cc1,nt,i,nt,nt,
CC(Oc1ccccc1)C(=O)Nc1cc(Cl)ccc1-n1cncn1 (stereo unspecified),0.65,i,nt,nt,
CC(c1ccco1)N(C(=O)CSc1ccc(Br)cc1)c1ccccn1 (stereo unspecified),nt,i,69%*,i,
O=C(Nc1ccccc1Br)c1ccccc1-c1ccccc1,nt,i,nt,nt,
CCC1(c2ccccc2)NC(=S)N(c2ccc(C)c(C)c2)N1 (stereo unspecified),13*,i,i,435%*,CHO-K1 ctr=-5;KCNQ1 pot spec=-18;KCNQ2 pot conf=55*;Kir2-1 sel=-19;KCNQ2 W236L MoA=i
COc1ccc(C[C@H]2CN3C(=NC[C@@H]3Cc3ccc(O)cc3)N2C[C@H](C)NC(=O)c2ccc(C)c(Br)c2)cc1,nt,i,48%*,i,
COc1ccc(CN2CCNC(=O)C2CC(=O)N2CCCCO2)cc1OC (stereo unspecified),1.9,i,nt,nt,
Cc1cc(NC(=O)CSc2nnc(COc3cccc(C)c3C)n2Cc2ccco2)no1,0.07,i,nt,nt,
COc1cccc(NC(=S)N2c3ccccc3CC2C)c1 (stereo unspecified),1.6,i,nt,nt,
C=CCn1c(SCc2c(C)noc2C)nc2ccccc2c1=O,nt,i,nt,nt,
Cc1ccc(N(CC(=O)NC2CCCC2)C(=O)CNC(=O)c2cccs2)cc1F,0.4,i,nt,nt,
CN(C(=O)Nc1ccccc1)C1CCCCC1,0.2,i,nt,nt,
COC(=O)c1cn(C(=O)c2cc(C)cc(C)c2)c2ccccc12,1.2,i,nt,nt,
Cn1nnc2c[n+](CC(=O)c3ccc4ccccc4c3)cc(Br)c21,nt,i,nt,nt,
COC(=O)c1ccc(NC(=O)CSc2ccc(-c3ccccn3)nn2)cc1,nt,i,nt,nt,
CCCCCCCCCCOC(=O)Cn1c(COc2ccccc2)[n+](C)c2ccccc21,nt,i,i,i,
CCOC(=O)c1c(CN2CCOCC2)n(-c2ccccc2)c2cc(Br)c(OC)cc12,nt,i,nt,nt,
CC1CCN(CCc2nc3cc(NC(=O)COc4ccc(Cl)cc4)ccc3n2C)CC1,0.08,i,nt,nt,
Brc1nnc2n1-c1ccccc1Sc1ccccc1-2,1.9,i,28%*,66%*,
O=C(CSc1nc(N2CCCCC2)nc(N2CCCCC2)n1)c1ccccc1,32*,i,i,i,CHO-K1 ctr=-6;KCNQ1 pot spec=38*;KCNQ2 pot conf=20*;Kir2-1 sel=-28;KCNQ2 W236L MoA=i
CCN1CCN(C(=O)C(N)Cc2ccccc2)CC1 (stereo unspecified),nt,i,nt,nt,
O=C(CSc1nc(=O)[nH]c2c1CCCC2)Nc1ccc(F)cc1F,nt,i,nt,nt,

# Bioassay records: PubChem BioAssay, Johns Hopkins Ion Channel Center
